Shown are actives, neighbours in structure and some others; about 1.3% of the full set was active somewhere.
BJeLR lethal: BJeLR cell viability loss. 0.17% of 300,000 active. inhibition, % (concentration not given with the values). BJeLR (HRASV12) viability, CellTiter-Glo ATP luminescence, 48 h. AID 1554; in the data active = inhibition above about 50%
PfHsp40 yeast: compounds rescuing yeast from Plasmodium falciparum HSP40 toxicity | growth rescue, % at 12.5 µM | 0.68% of 340,000 active | S. cerevisiae expressing PfHsp40, growth rescue, ATP luminescence | AID 504582; in the data active = growth rescue above about 28%, passing the limit was not always enough;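 also: yeast W303a lacking pdr1 and pdr3 grown in galactose medium; growth measured after three days at 30 °C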
RN4220 kill: S. aureus RN4220 growth inhibition | AID 1259311 | 0.33% of 330,000 active | inhibition, % (no concentration beside the values) | OD600, 16 h; in the data active = inhibition above about 85%
SARS 3CLpro inh: SARS-CoV 3CLpro protease inhibition. AID 1706. 0.14% of 290,000 active. P0C6X7. inhibition, % at 6 µM. recombinant SARS-CoV 3CLpro, quenched FRET peptide cleavage; in the data active = inhibition above about 12%
Sa ugtP lethal: growth inhibition of S. aureus ugtP deletion strain. S. aureus RN4220 ugtP deletion, OD600 growth, 16 h. growth inhibition, % (no concentration beside the values). 0.54% of 330,000 active. AID 1259309; in the data active = growth inhibition above about 68%
Numbers stand for hits; . = inactive; ? = inconclusive; / = no result shown.

SMILES	BJeLR lethal	PfHsp40 yeast	RN4220 kill	SARS 3CLpro inh	Sa ugtP lethal
COC1CCC(OC2CC(C3(C)CCC4(CC(O)C(C)C(C(C)/C=C(\C)C(=O)C(C)CC(C)C(=O)O)O4)O3)OC3(OC(C4OC(O)(CO)C(C)CC4C)CC3C)C2C)OC1C (stereo unspecified)	/	220	/	/	/
COCC(C)n1c(C)cc(C(=O)COc2ccc(S(=O)(=O)N3CCOCC3)cc2Cl)c1C (stereo unspecified)	/	.	.	.	.
Nn1c(SCc2cccc(Cl)c2)nnc1-c1ccncc1	.	.	.	.	.
NC(=O)C(=NOC(=O)c1ccco1)c1nc(-c2ccc(Br)cc2)cs1	/	/	.	/	92.8
O=C(/C=C/c1ccc(F)cc1)NNC(=O)CCN1CCN(Cc2ccccc2)CC1	55	.	.	.	.
Cc1ccc(C(=O)C(SC(C)(C)C)n2cncn2)cc1 (stereo unspecified)	.	467	.	.	.
COc1ccc(Nc2ncc(C#N)c(N)n2)c(OC)c1	.	66.2	.	.	.
CC(=O)c1c(O)cc(O)cc1CC(=O)O	.	.	.	.	.
CN(C)c1ccc(C=c2c3ccccc3n3c2c2c([n+]3C)CCCC2)cc1	/	300	/	/	/
Cc1ccc(C)c(Cn2nnc(C(=O)Nc3ccc4c(c3)OCCO4)c2N)c1	.	.	.	/	.
O=C(/C=C/c1ccco1)Nc1sc2c(c1C(=O)O)CCC2	.	.	.	.	.
CCOc1ccc(S(=O)(=O)NCC(c2ccc3c(c2)OCO3)N2CCN(C)CC2)cc1 (stereo unspecified)	.	.	.	/	.
COc1ccc(OC)c(C(C)NC(C)=O)c1 (stereo unspecified)	.	.	.	.	.
O=C(NC(=S)Nc1ccc(O)cc1)C1CCCC1	/	.	.	/	86.7
CC(=NNC(=S)Nc1ccccc1Cl)c1ccccn1	/	200	/	/	/
COc1ccccc1S(=O)(=O)c1ccccc1[N+](=O)[O-]	.	.	/	.	/
Cc1ccc(-n2c(O)c(C=Nc3ccccc3N)c(=O)[nH]c2=O)cc1C	.	40	.	.	.
CCc1ccc(NP(=O)(Oc2ccccc2F)Oc2ccccc2F)cc1	.	43	.	.	.
CCCCOc1ccc(Br)cc1/C(C)=N/NC1=NCCN1	52	.	/	.	/
CCOc1cc(CNCc2ccncc2)cc(Br)c1OCc1ccccc1F	.	.	.	.	92
CCCCCCCCCCOC(=O)Cn1c(COc2ccccc2C)[n+](C)c2ccccc21	.	.	/	.	/
CCNC(=S)Nc1ccc(C)c(S(=O)(=O)Nc2ccccc2OC)c1	.	105.9	.	.	.
COc1cccc(C(=O)NNC2=C(C(=O)C(F)(F)F)CCC2)c1	.	.	.	.	93
CCC1Oc2ccccc2N(CC(=O)NC2CCCCC2)C1=O (stereo unspecified)	.	.	.	.	101
COc1cccc(Oc2cn[nH]c2-c2ccc(OC)cc2O)c1	.	.	.	.	.
SMILES	BJeLR lethal	PfHsp40 yeast	RN4220 kill	SARS 3CLpro inh	Sa ugtP lethal
Cc1ccnc(SCc2cc(=O)c(OC(=O)c3ccc(S(=O)(=O)N4CCCC4)cc3)co2)n1	.	.	.	.	.
CC(C)(C)c1ccc(OCc2ccc(C(=O)Nc3cccnc3)o2)cc1	.	37	.	.	.
COC(=O)C1=C(c2ccc(F)cc2OCc2ccccc2)CC2CCC1N2C(=O)NCCc1ccc(F)cc1 (stereo unspecified)	/	/	.	/	.
CC(C)[C@H]1COCCS(=O)(=O)N1Cc1ccccc1-c1cccc2c1oc1ccccc12	/	.	.	/	.
O=C(c1cccc(F)c1)N1CCN(c2cccc(Cl)c2)CC1	.	.	.	.	.
CC(=O)OCC1=C(C(=O)O)N2C(=O)C(NC(=O)Cn3nc(C(F)F)c(Cl)c3C)C2SC1 (stereo unspecified)	.	.	99	.	96
COc1cccc(CN2CCN(C(=O)c3cc(-c4ccncc4)nc4ccc(C)cc34)CC2)c1	.	.	.	.	.
c1ccc2c(c1)nc1n2CCN1CCN1CCCC1	.	44	.	.	.
CCCCNS(=O)(=O)c1ccc2nc(-c3cccnc3)cc(C(=O)NCCCOC)c2c1	.	.	.	.	.
CCOc1ccc(CN=C(N)N=C(N)N)cc1Cl	.	.	.	.	.
Cc1cc(Cl)n2c(nc3cc(F)c(F)cc32)c1C#N	127.6	.	.	.	.
CCN1C(=O)NC(=O)/C(=C\c2cn(CC(=O)N3CCCC3)c3ccccc23)C1=O	.	.	.	.	.
O=C(CCl)N1c2ccccc2Oc2ccc3ccccc3c21	/	.	90	/	99
Cc1ccc([C@@H]2CC=C(C(=O)O)[C@H](c3ccc(C(C)(C)C)cc3)N2S(=O)(=O)c2ccc(C)cc2)cc1	/	.	.	/	.
COc1ccc(C2/C=C\CN(C(=O)Nc3ccc(C(F)(F)F)cc3)CC(=O)N2Cc2ccc(F)cc2)cc1 (stereo unspecified)	.	93	/	/	/
COc1ccc2cc3cc(C(=O)N4CCN(Cc5ccc6c(c5)OCO6)CC4)oc3nc2c1	.	.	.	.	.
CCN1C(=O)/C(=C\N(C)C)S/C1=N\S(=O)(=O)c1ccccc1	.	.	/	.	/
Cc1ccc(C(=O)NNC(=O)CSc2nnc3c(n2)[nH]c2ccc(C)cc23)cc1	.	.	.	.	.
Cc1cc2n(n1)C(c1c[nH]c3ccccc13)Nc1ccccc1-2 (stereo unspecified)	.	.	99	.	99
NC(=O)CCn1c2ccccc2c2ccccc21	.	.	.	.	.
COc1ccc(C(c2c(O)ccc3ccccc23)N2CCOCC2)c(OC)c1 (stereo unspecified)	.	410	/	.	/
Oc1cccc(-c2nc3ccc4ccccc4c3c3c2CCC3)c1	.	.	.	.	100
CCCn1c(SCC(=O)Nc2ccc(Cl)cn2)nnc1C1CC1	.	.	.	.	.
COc1ccc(CCC(=O)NCc2ccco2)cc1	.	.	.	.	.
COc1ccc(Nc2nc(N)c(C(=O)c3ccc(F)cc3)s2)cc1	.	33.6	/	.	/
O=C(OC1CCCCC1)c1ccc(NC(=O)c2ccco2)cc1	.	?	.	.	.
Cc1ccc(NC(=O)c2cc3nc(C)cc(C)n3n2)cc1	.	47.5	.	.	.
CS(=O)(=O)N(CC(=O)NCCSCc1ccccc1Cl)c1ccccc1F	.	.	.	.	.
COc1ccc(S(=O)(=O)Nc2ccc3ccccc3c2)cc1C	.	31	.	.	.
